HTT-AS promoter – activators of huntingtin-antisense promoter activity | HEK293 HTT-AS promoter firefly luciferase reporter, 24 h; response scale: percent change from vehicle, -100% = no light | Potency, µM (highest dose often 57.5 µM), without a hit: at the top dose activity change, positive = activation, actives largely listed as activators | 48,000 compounds, 0.24% hits | AID 1508624; also: potency is read from the fitted curve at half-maximal effect; nearly all actives have a fitted effect of over 55% in size
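HEK293 Fluc reporter, 2,500 cells/well, 24 h pre-culture; cpds up to 57.5 uM final, 24 h 37 degrees C; Dual-Glo, 10 min RT; normalized vehicle = 0%, zero RLU = -100%.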
HTT prom inh – HTT promoter inhibition; 48,000 compounds, 0.93% hits; Potency, µM (top dose mostly 57.5 µM), without a hit: at the top dose activity change, negative = inhibition, most hits filed as inhibitors; HEK293 HTT promoter firefly luciferase reporter, 24 h; AID 1508623; also: potency is read from the fitted curve at half-maximal effect; nearly all actives have a fitted effect of over 50% in size
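Quantitative HTS used concentration series of up to 57.5 uM final on HEK293 luciferase reporter cells, 24 h at 37 degrees C. Readout was Dual-Glo firefly luminescence.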
GPR32 ag – agonists of human resolvin D1 receptor DRV1 (GPR32); activation, % at 76.9 µM; O75388; CHO-K1 GPR32 beta-arrestin PathHunter luminescence, 90 min; zero percent set by DMSO-only wells; 48,000 compounds, 2.5% hits; AID 1346428;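 active = activation of at least 60% and not above a set upper limit, about 1 call in 100 departs from these limits; inconclusive = activation of 40% to 60%, or above that upper limit; inactive = activation under 40%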; also: 0% is about no effect
Target sequence (O75388 whole entry, looked up): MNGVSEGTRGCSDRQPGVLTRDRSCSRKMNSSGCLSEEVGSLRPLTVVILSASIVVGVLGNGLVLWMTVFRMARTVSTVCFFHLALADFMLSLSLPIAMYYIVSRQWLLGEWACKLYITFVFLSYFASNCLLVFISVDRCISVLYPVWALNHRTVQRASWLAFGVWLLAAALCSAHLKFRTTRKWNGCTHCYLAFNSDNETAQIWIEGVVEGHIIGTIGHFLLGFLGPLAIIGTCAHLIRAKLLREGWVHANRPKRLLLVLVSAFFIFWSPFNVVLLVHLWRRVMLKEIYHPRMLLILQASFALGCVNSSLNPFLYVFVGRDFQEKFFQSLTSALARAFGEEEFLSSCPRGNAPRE
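Cells are plated overnight, treated with compounds in DMSO for 90 minutes at 37 °C, and developed with PathHunter detection reagent for 1 hour before luminescence is read; signal reflects beta-arrestin binding to GPR32 in engineered CHO-K1 cells.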
* = called active by the depositor; u = inconclusive; x = not tested or not shown; ! = not active in a repeat. In the library only some 3.7% were active in any assay of this set; here they are far more common. Unless noted, calls follow the shape of the dose curve; as a rule, active = well fitted curve in the direction sought with a large enough effect; inconclusive = small, poorly fitted or top-dose-only effect, or another doubt; inactive = no such curve, though single readings can be large; an effect the other way counts as inactive or inconclusive.

SMILES | HTT-AS promoter | HTT prom inh | GPR32 ag
COc1ccc(NC(=O)c2nn(C)c3c2CS(=O)(=O)c2ccccc2-3)cc1Cl | -15% | -19% | 8
Cc1ccc(Cn2c(C)c(CNCc3ccc(OC(C)C)cc3)c(C(=O)O)c2C)cc1 | -26% | -28% | 86*
CC1CCCN(C(=O)c2cc3c(Cl)nc4ccccc4c3s2)C1 (configuration not stated) | 16% | 3% | 108*
CCC(=O)C1=C(c2ccc(C)cc2)N(C(=O)CC)n2c(nnc2C2CCCCC2)S1 | -21% | -20% | -39
Cc1ccc(-n2cc(-c3ccccc3)nc2S(=O)(=O)CC(=O)Nc2ccc(F)cc2)cc1 | 3.2µM* | 49% | -21
O=C(NCc1ccccc1Cl)c1ccccc1NC(=O)c1nsc2ccccc12 | u | 79% | -3
COc1ccc(-c2nc3ccccc3s2)cc1NC(C)=O | 1.4µM* | 63% | -3
O=C(O)CCC=CCC[C@@H]1[C@H](N2CCCCC2)[C@@H](O)C[C@@H]1OCc1ccc(-c2ccccc2)cc1 | -9% | 8% | x
CC1(C)CCC[C@@]2(C)[C@@H]1CC[C@@]1(C)OC(=O)C[C@H]21 | -6% | -10% | x
O=c1c(-c2ccc(O)cc2)coc2cc(OC3O[C@H](CO)[C@H](O)[C@H](O)[C@H]3O)cc(O)c12 (some centres not stated) | 4% | 11% | x
Cc1ccc(CNc2ncnc3c2cnn3-c2ccc(C)cc2C)cc1 | -20% | -14% | 61*
CC(=O)c1cccc(NC(=O)CCS(=O)(=O)c2ccc(Br)s2)c1 | -1% | -5% | 13
C=Cc1ccc(Cn2c(=O)cc(C)c3c(C)nn(C)c32)cc1 | -22% | u | 11
CCOC(=O)c1ccc(N2C(=O)c3[nH]nc(-c4ccccc4)c3C2c2cccs2)cc1 (configuration not stated) | -63% | 16µM* | -21
Nc1c(C(=O)Nc2ccc(Br)cc2)sc2nc(-c3ccncc3)ccc12 | 6% | -3% | -20
Cc1ccc(C(=O)Nc2ccc3c(c2)N(C)C(=O)c2ccccc2S3)cc1F | -52% | 13µM* | -6
CCCCN(C)CC(O)Cn1cc(/C=C/C(=O)c2ccc(OCC)cc2)c2ccccc21 (configuration not stated) | -20% | -29% | 17
Cc1oc(-c2ccccc2F)nc1CS(=O)(=O)CC(=O)N1CCN(c2ccc(Cl)cc2)CC1 | -55% | 28µM* | u
Cc1cccc(CC2C(=O)Nc3ccccc32)c1 (configuration not stated) | -29% | u | -11
CCCC(=O)Nc1nc2c(s1)CC(C(C)(C)C)CC2 (configuration not stated) | u | 5% | 0
CCOc1ccc(NS(=O)(=O)c2ccc3[nH]cc(C(=O)NCc4ccccc4)c(=O)c3c2)cc1 | -28% | -4% | u
O=C1/C(=C/c2ccsc2)CC/C1=C\c1cccs1 | x | x | -7
NC(=NCCCCCCN=C(N)/N=C(\N)Nc1ccc(Cl)cc1)/N=C(\N)Nc1ccc(Cl)cc1 | -29% | u | 86*
CC(C)(C)C1CCc2c(sc(NC(=O)Cn3nnc(-c4ccccc4Cl)n3)c2C#N)C1 (configuration not stated) | 1% | -1% | 89*
CCOC(=O)c1cc(-c2ccccc2)n(CCC(=O)Nc2cc(C)cc(C)c2)c1C | -32% | u | -21
SMILES | HTT-AS promoter | HTT prom inh | GPR32 ag
Oc1cccc(-c2c3nc(c(-c4cccc(O)c4)c4ccc([nH]4)c(-c4cccc(O)c4)c4nc(c(-c5cccc(O)c5)c5ccc2[nH]5)CC4)C=C3)c1 | -27% | u | -15
O=C1Nc2ccccc2C1Cc1ccc(Br)cc1 (configuration not stated) | -18% | -17% | -21
CCCNc1ncnc2onc(C)c12 | -21% | -24% | 5
COc1ccc(C)cc1NC(=O)Cn1c(=O)cc(C)c2c(C)nn(C)c21 | -94% | 2µM* | -4
CC(=O)SCC(CC(=O)c1ccc(C)cc1)C(=O)O (configuration not stated) | 16% | 12% | -71
Cc1nc2c(-c3ccccc3)c(C)nn2c(C)c1CCC(=O)NCc1cccc(Cl)c1 | -22% | -21% | 62*
CCOc1ccc(C(=O)N2CCN(Cc3cc(=O)n4nc(-c5ccccc5Cl)sc4n3)CC2)cc1 | -9% | -9% | -3
CCc1ccccc1NC(=O)C1CCN(C2=NS(=O)(=O)C(c3ccc(C)c(C)c3)=C2C)CC1 | -32% | u | 89*
COc1ccc(-c2cc3nc(C)c(CCC(=O)N4CCN(c5cc(C)ccc5C)CC4)c(C)n3n2)c(OC)c1 | -22% | -20% | -12
C#C[C@]1(O)CC[C@H]2[C@@H]3[C@H](C)CC4=C(CCC(=O)C4)[C@H]3CC[C@@]21C | -20% | 0% | 99*
CCOC(=O)c1c(C)[nH]c(C)c1S(=O)(=O)NCC(=O)NCc1cccc(Br)c1 | -9% | -22% | -11
CCOc1ccc(Nc2ncnc3c2cnn3-c2ccc(F)cc2)cc1 | u | 9% | 7
CC(C)Cn1cc(NC(=O)Nc2cccc(C(F)(F)F)c2)c2ccccc2c1=O | -31% | u | -15
CCCCOc1ccc(CNC(=O)c2ccc(-c3nc(CN4CCc5ccccc54)c(C)o3)cc2)cc1 | -23% | -24% | -1
CC(C)(C)C(=O)Nc1ccc2nc(SCc3ccccc3)sc2c1 | 2% | -16% | 120*
CC(C)CS(=O)(=O)c1oc(-c2ccc(F)cc2)nc1S(=O)(=O)c1ccccc1 | -94% | u | 0
CCOC(=O)c1cccc(NS(=O)(=O)c2ccc(-c3coc(C)n3)cc2)c1 | -12% | -21% | 31
CCCCNC(=O)c1ccc(-c2nc(CN3CCc4ccccc43)c(C)o2)cc1 | -33% | -38% | -6
Cc1ccc2nc(N)[nH]c(=O)c2c1Sc1ccncc1 | -24% | -19% | 9
Cc1ccc2c(=O)c(C(=O)c3ccccc3)cn(CC(=O)NCc3ccccc3)c2n1 | -12% | 1% | 3
N#CC(=C(O)c1ccc(Cl)cc1Cl)c1nc2cc(Cl)ccc2c(=O)[nH]1 | -16% | -2% | x
CCCCc1oc2ccc(NS(C)(=O)=O)cc2c1C(=O)c1ccc(OCCCN(CCCC)CCCC)cc1 | -43% | u | 42
CN1CCN(C(=O)C2CCCCC2)CC1 | -2% | 7% | -6
CCCn1ccc2c(OCC(=O)NCc3ccccc3Cl)cccc2c1=O | -10% | -18% | 69*
CC(=O)O[C@H]1C[C@@H]2CC[C@H]3[C@H]4C[C@H]([N+]5(C)CCCCC5)[C@@H](OC(C)=O)[C@@]4(C)CC[C@@H]3[C@@]2(C)C[C@H]1[N+]1(C)CCCCC1 | -7% | 0% | x
SMILES | HTT-AS promoter | HTT prom inh | GPR32 ag
CCN(CC)c1ccc(-c2nc(-c3ccccc3C)no2)cc1[N+](=O)[O-] | u | -18% | -5
CCCCNC(=O)c1ccc(-c2nc(CS(=O)(=O)c3ccc(C)cc3)c(C)o2)cc1 | -16% | u | 69*
COc1ccc(N2C(=O)CS(=O)(=O)C23C(=O)N(Cc2cccc(F)c2)c2ccccc23)cc1OC (configuration not stated) | -25% | -25% | -10
CCOc1ccc(CNC(=O)C2CCCN(c3nc4c(C)cc(C)cc4s3)C2)cc1 (configuration not stated) | u | 25% | 1
c1ccc2[nH]c(-c3cscn3)nc2c1 | 19µM*! | 67% | -14
CC(=O)OCC(=O)[C@@]12OC(C)(C)O[C@H]1C[C@H]1[C@@H]3C[C@H](F)C4=CC(=O)C=C[C@]4(C)[C@@]3(F)[C@@H](O)C[C@@]12C | 1% | 6% | x

Screens from PubChem.
